We go through 9 compounds from PubChem BioAssay (Tox21).

The structures appear in SMILES notation. Results filed as inconclusive are left out. Values without a mark were called inactive. Active and inactive are the calls of the source. Unless noted, calls come from the whole dose curve; as a rule, active = well fitted curve in the direction sought with a large enough effect in the repeat runs; inconclusive = weak or mixed curves; inactive = no such curve, though single readings can be large; an effect the other way counts as inactive or inconclusive.

Test [1] is described as follows: qHTS assay to identify aromatase inhibitors - cell viability counter screen (AID 743084).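 Note: cells stimulated with testosterone during compound exposure; nearly all actives have a fitted effect of over 55% in size.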 For orientation: Quantitative high-throughput screening tests each substance at several concentrations.
The target in test [2] is Aryl hydrocarbon receptor (Homo sapiens) (UniProt P35869). The test can be described thus: qHTS assay to identify small molecule that activate the aryl hydrocarbon receptor (AhR) signaling pathway (AID 743085).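 For activation: HG2L7.5c1 human HepG2 liver cells with stably integrated DRE-driven firefly reporter; series mostly up to about 70 µM.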 Note: nearly all actives have a fitted effect of over 15% in size. Note: potency is the fitted concentration of half-maximal effect. In a few lines:
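Stably transfected human liver carcinoma cells (HG2L7.5c1; 20 DRE-firefly luciferase) were incubated 5 h, dosed, and kept 24 h at 37C. Agonism was scored from increased luciferase luminescence.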

Test [3] can be described thus: qHTS assay to identify small molecule that activate the aryl hydrocarbon receptor (AhR) signaling pathway - cell viability counter screen (AID 743086). For viability change, negative = cytotoxic: series mostly up to about 70 µM. Note: nearly all actives have a fitted effect of over 45% in size. Note: potency is the fitted concentration of half-maximal effect. Put shortly: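 Cytotoxicity counter screen: CellTiter-Fluor signal (30 min, 37 C) in 4000 HepG2 cells/well carrying the DRE-luciferase reporter, following 24 h compound exposure at 37 C.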
The target of test [4] is Peroxisome proliferator-activated receptor gamma (Homo sapiens) (UniProt P37231). The test can be described thus: qHTS assay to identify small molecule agonists of the peroxisome proliferator-activated receptor gamma (PPARg) signaling pathway (AID 743094; active = well fitted activation curve with a large enough effect in the signal ratio in the repeat runs, not every such curve was filed as active; the % refers to the signal ratio). In a few lines: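 Quantitative HTS agonist mode: stable HEK293H line with UAS-beta-lactamase reporter under PPARg control, 17 h compound exposure at 37C, fluorescence after 1 h FRET substrate loading at room temperature.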

Test [5] is described as follows: qHTS assay to identify small molecule antagonists of the peroxisome proliferator-activated receptor gamma (PPARg) signaling pathway - cell viability counter screen (AID 743194). Note: nearly all actives have a fitted effect of over 55% in size. Particulars: Potency: co-treated with 50 nM rosiglitazone. Put shortly:
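Viability was measured as CellTiter-Glo luminescence in GeneBLAzer PPARg UAS-bla HEK293H cells. These cells had been exposed 17 h at 37 C to compounds together with rosiglitazone at 50 nM final, with the beta-lactamase readout taken in the same wells.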

The nature of test [6]: qHTS assay for small molecule agonists of the antioxidant response element (ARE) signaling pathway (AID 743202; active = well fitted activation curve with a large enough effect in the signal ratio in the repeat runs, not every such curve was filed as active; the % refers to the signal ratio). Put shortly: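 Quantitative high-throughput format in HepG2 cells bearing an integrated ARE-beta-lactamase reporter. Compound exposure lasted 16 h at 37 C, and fluorescence was read 2 h after adding LiveBLAzer B/G substrate at room temperature.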
Test [7] in a line: qHTS assay for small molecule agonists of the antioxidant response element (ARE) signaling pathway - cell viability counter screen (AID 743203; calls by dose curve; note: nearly all actives have a fitted effect of over 55% in size). In a few lines: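 Seeded at 2,000 cells/well, ARE-bla HepG2 cells were incubated 5 hrs before compound addition. After 16 hrs of treatment at 37C with 5% CO2, CellTiter-Glo reagent was added and luminescence read 30 min later.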
Test [8] can be described thus: qHTS assay for small molecule activators of the heat shock response signaling pathway - cell viability counter screen (AID 743209). Note: nearly all actives have a fitted effect of over 50% in size. Put shortly: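 First, HSE-bla HeLa cells were seeded at 1500 cells/well and kept overnight at 37 C. Next, compounds were pinned in and incubated 5 h. After the FRET substrate step, CellTiter-Glo was added and luminescence read 30 min later.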

Test [9] is described as follows: qHTS assay for small molecule activators of the heat shock response signaling pathway (AID 743210; active = well fitted activation curve with a large enough effect in the signal ratio in the repeat runs, with a control signal flat, not every such curve was filed as active; the % refers to the signal ratio;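 note: HeLa cells with beta-lactamase reporter driven by heat shock elements; series mostly up to about 63 µM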). In a few lines:
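HeLa HSE-bla cells, overnight plating; cpd in DMSO 5 h, 37 C; LiveBLAzer B/G FRET substrate 2.5 h RT; fluorescence intensity read.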

Test [10] can be described thus: qHTS assay to identify small molecule agonists of the peroxisome proliferator-activated receptor delta (PPARd) signaling pathway - cell viability counter screen (AID 743211). Note: nearly all actives have a fitted effect of over 55% in size. In a few lines:
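In the same wells used for beta-lactamase reporter measurement, cytotoxicity is scored by CellTiter-Glo. HEK293H PPARd-bla cells receive compound for 17 h at 37C following a 5 h settling period.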

Test [11] has as its target Bile acid receptor (Homo sapiens) (UniProt Q96RI1). As to the kind of experiment: qHTS assay to identify small molecule antagonists of the farnesoid-X-receptor (FXR) signaling pathway (AID 743217; active = well fitted inhibition curve with a large enough effect in the signal ratio in the repeat runs, not every such curve was filed as active; the % refers to the signal ratio). Put shortly:
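Antagonist mode against 50 uM (final) chenodeoxycholic acid stimulation in FXR-bla HEK 293T cells, 16 h at 37 °C. Inhibition detected as reduced beta-lactamase activity via LiveBLAzer B/G FRET fluorescence after 2 h at room temperature.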

Test [12] in a line: qHTS assay to identify small molecule agonists of the farnesoid-X-receptor (FXR) signaling pathway - cell viability counter screen (AID 743218). Note: nearly all actives have a fitted effect of over 45% in size. Put shortly:
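Cytotoxicity counter-screen run in parallel, same wells: FXR-UAS-bla HEK 293T cells dosed 16 h at 37 C, viability read by CellTiter-Glo luminescence after 30 min at room temperature.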

In test [13] the target is Bile acid receptor (Homo sapiens) (UniProt Q96RI1). As to the kind of experiment: qHTS assay to identify small molecule agonists of the farnesoid-X-receptor (FXR) signaling pathway (AID 743220; active = well fitted activation curve with a large enough effect in the signal ratio in the repeat runs, not every such curve was filed as active; the % refers to the signal ratio). In a few lines:
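Beta-lactamase reporter under UAS control in GeneBLAzer FXR HEK 293T cells (5000/well) measured with LiveBLAzer FRET substrate after 2 h at room temperature. Compound exposure lasted 16 h at 37C.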

A short description of test [14]: qHTS assay to identify small molecule antagonists of the farnesoid-X-receptor (FXR) signaling pathway - cell viability counter screen (AID 743221; active = well fitted cell-killing curve with a large enough effect in the repeat runs, not every such curve was filed as active; note: nearly all actives have a fitted effect of over 50% in size). Put shortly: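 Here viability was scored by luminescence after CellTiter-Glo addition to wells already read for beta-lactamase. Prior treatment: compound plus CDCA (50 uM final), 16 h, 37 C, HEK 293T FXR-bla cells.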

Test [15] concerns the target Peroxisome proliferator-activated receptor delta (Homo sapiens) (UniProt Q03181). As to the kind of experiment: qHTS assay to identify small molecule agonists of the peroxisome proliferator-activated receptor delta (PPARd) signaling pathway (AID 743212; calls by dose curve). In a few lines:
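HEK293H PPARd-bla cells; 5 h preincubation 37 C/5% CO2; compound (DMSO) 37 C; LiveBLAzer B/G FRET substrate 2 h RT; fluorescence intensity.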

Test [16] in a line: qHTS assay to identify small molecule antagonists of the peroxisome proliferator-activated receptor delta (PPARd) signaling pathway - cell viability counter screen (AID 743213). Note: nearly all actives have a fitted effect of over 50% in size. Put shortly: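 CellTiter-Glo was added to PPARd-bla HEK293H wells following 17 h compound treatment in the presence of 300 nM L165041. Luminescence was recorded after 30 min at room temperature.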
Test [17] deals with Peroxisome proliferator-activated receptor delta (Homo sapiens) (UniProt Q03181). As to the kind of experiment: qHTS assay to identify small molecule antagonists of the peroxisome proliferator-activated receptor delta (PPARd) signaling pathway (AID 743215; active = well fitted inhibition curve with a large enough effect in the signal ratio in the repeat runs, not every such curve was filed as active; the % refers to the signal ratio;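 note: cells stimulated with agonist L165041 at 300 nM final during compound exposure; series mostly up to about 62 µM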). Put shortly: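 Inhibition of L165041-driven (300 nM final) PPARd signaling is scored in HEK293H UAS-bla cells. Exposure lasts 17 h at 37 C; beta-lactamase activity is then read by FRET substrate fluorescence after 2 h at room temperature.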

The target in test [18] is Vitamin D3 receptor (Homo sapiens) (UniProt P11473). As to the kind of experiment: qHTS assay to identify small molecule agonists of the vitamin D receptor (VDR) signaling pathway (AID 743222; calls by dose curve). In a few lines: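 Quantitative HTS agonist-mode screen: compounds in DMSO were pin-transferred onto VDR-bla cells and incubated 16 h at 37C, 5% CO2. Reporter activity was detected with LiveBLAzer B/G FRET substrate after 2 h at room temperature.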

For test [19] the target is unchanged. As to the kind of experiment: qHTS assay to identify small molecule antagonists of the vitamin D receptor (VDR) signaling pathway (AID 743223; active = well fitted inhibition curve with a large enough effect in the signal ratio in the repeat runs, not every such curve was filed as active; the % refers to the signal ratio). Put shortly: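 Inhibition of agonist-driven VDR signalling is scored in VDR-bla cells: 3 nM final 1alpha,25-dihydroxyvitamin D3 plus compound, 16 h at 37C, then beta-lactamase detection by FRET substrate fluorescence after 2 h.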
% is set by controls: 0 for no effect and ±100 for the full control effect.

Chain of Peroxisome proliferator-activated receptor gamma (Homo sapiens) (P37231 whole entry, looked up): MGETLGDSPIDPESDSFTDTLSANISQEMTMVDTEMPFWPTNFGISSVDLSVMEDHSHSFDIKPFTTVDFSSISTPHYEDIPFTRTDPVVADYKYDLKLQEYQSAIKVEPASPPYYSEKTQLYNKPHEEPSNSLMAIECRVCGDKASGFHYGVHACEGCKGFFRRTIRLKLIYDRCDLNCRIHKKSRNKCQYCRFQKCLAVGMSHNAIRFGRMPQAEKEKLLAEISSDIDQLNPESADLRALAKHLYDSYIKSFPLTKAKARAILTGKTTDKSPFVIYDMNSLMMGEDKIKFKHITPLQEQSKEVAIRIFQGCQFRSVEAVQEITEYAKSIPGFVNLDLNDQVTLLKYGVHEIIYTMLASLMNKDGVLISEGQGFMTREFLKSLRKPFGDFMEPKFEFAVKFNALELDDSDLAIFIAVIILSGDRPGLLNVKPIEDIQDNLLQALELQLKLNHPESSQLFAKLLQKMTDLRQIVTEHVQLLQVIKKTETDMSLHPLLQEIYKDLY
Chain of Bile acid receptor (Homo sapiens) (Q96RI1 whole entry, looked up): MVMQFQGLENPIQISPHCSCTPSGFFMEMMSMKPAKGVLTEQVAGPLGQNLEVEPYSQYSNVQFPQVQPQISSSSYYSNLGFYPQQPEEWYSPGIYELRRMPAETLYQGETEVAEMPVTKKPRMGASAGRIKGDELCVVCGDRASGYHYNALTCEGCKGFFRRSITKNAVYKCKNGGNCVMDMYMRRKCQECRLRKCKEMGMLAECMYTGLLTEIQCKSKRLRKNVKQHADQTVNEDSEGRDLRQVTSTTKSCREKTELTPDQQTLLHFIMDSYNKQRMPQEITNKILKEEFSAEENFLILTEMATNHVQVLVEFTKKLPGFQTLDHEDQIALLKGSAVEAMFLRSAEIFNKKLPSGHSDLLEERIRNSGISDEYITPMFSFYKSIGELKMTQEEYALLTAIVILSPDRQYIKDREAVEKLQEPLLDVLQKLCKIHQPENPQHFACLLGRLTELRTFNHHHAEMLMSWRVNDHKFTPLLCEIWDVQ
Chain of Vitamin D3 receptor (Homo sapiens) (P11473 whole entry, looked up): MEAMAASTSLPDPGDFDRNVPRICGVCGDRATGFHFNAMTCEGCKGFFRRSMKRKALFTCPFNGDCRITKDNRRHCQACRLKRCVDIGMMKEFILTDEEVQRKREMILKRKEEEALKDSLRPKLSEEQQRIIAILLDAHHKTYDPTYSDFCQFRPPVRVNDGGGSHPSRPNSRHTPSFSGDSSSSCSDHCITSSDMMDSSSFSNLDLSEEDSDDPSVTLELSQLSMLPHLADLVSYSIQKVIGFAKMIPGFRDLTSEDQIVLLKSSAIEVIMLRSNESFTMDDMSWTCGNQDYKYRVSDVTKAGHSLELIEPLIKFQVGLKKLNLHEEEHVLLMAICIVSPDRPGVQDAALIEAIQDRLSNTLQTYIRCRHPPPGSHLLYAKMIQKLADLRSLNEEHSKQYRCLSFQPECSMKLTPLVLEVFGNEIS
Chain of Peroxisome proliferator-activated receptor delta (Homo sapiens) (Q03181 whole entry, looked up): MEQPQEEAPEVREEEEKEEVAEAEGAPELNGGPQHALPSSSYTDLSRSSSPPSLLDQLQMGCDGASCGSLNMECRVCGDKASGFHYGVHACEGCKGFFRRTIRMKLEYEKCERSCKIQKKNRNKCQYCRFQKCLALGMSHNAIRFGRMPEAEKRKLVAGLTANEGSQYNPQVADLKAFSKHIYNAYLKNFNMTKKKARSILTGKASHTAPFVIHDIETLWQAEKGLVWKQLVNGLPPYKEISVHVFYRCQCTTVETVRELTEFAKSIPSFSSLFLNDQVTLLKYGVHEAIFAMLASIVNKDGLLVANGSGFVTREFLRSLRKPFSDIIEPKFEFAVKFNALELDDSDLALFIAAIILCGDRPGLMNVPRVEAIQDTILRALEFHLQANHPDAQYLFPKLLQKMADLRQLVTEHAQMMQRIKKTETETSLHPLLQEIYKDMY
Chain of Aryl hydrocarbon receptor (Homo sapiens) (P35869 whole entry, looked up): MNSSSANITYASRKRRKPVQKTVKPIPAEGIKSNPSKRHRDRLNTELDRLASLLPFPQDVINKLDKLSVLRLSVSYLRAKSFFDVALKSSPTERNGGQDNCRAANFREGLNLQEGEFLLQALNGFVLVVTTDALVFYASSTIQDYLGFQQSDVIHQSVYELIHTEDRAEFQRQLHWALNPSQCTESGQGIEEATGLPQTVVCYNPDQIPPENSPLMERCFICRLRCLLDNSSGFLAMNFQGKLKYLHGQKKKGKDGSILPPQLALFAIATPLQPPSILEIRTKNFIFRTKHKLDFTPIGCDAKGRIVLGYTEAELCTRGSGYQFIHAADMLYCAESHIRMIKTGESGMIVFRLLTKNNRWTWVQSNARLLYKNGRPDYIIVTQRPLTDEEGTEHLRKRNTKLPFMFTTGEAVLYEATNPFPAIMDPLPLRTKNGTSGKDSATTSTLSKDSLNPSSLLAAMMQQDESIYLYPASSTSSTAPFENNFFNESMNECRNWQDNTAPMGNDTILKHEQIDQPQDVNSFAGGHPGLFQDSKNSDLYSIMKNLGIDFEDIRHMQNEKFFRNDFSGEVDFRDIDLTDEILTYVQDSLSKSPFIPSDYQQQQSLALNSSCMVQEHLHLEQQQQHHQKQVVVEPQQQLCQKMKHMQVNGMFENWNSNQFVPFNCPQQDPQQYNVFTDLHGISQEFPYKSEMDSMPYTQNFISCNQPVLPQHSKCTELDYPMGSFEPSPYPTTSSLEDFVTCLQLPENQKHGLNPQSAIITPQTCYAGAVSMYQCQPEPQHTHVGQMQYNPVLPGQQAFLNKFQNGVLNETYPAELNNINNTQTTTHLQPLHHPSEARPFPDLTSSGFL

Turning to `CCCN1CCC[C@@H]2Cc3[nH]ncc3C[C@H]21`, the Potency entry in test [1], in [3], in test [5], in test [6], in test [7] and in [8] was “inactive” in each case. The Potency entry in test [9], in test [10], in test [12] and in test [14] was “inactive” each time. In [2], the Potency was 9.44 µM (active). The compound was classed as inactive in test [4], in test [11] and in test [13].
For `CCC1(c2ccccc2)C(=O)N(COC)C(=O)N(COC)C1=O`, the Potency result in test [1], in [2], in [3], in test [5], in test [6] and in test [7] was “inactive” in each case. In addition, the Potency result in [9], in test [10], in [16], in [17], in test [12] and in [14] was “inactive” each time. In addition, the outcome in test [4], in test [15], in [18] and in test [19] was inactive.
On to `CCc1cc(OC)c(C[C@H](C)N)cc1OC`, for which the Potency result in test [1], in test [2], in [5], in test [7], in test [8] and in test [9] was “inactive” in each case. Further, the Potency entry in test [10], in test [16], in [17] and in test [12] was “inactive” throughout. For the same compound, the Potency in test [3] is 63.7 µM (active). For the same compound, the outcome in [4], in [15], in [11], in [13], in [18] and in test [19] was inactive.
With `C(COCC1CO1)OCC1CO1` (centres undefined), the Potency result in [1], in test [2], in test [3], in test [5], in test [7] and in [8] was “inactive” in each case. Further, the Potency result in test [10], in [16], in test [17], in test [12] and in test [14] was “inactive” in each case. Further, the compound was called inactive in test [4], in [11] and in test [13].
Regarding `CC(O)CCl` (centres undefined), the Potency entry in test [1], in [2], in test [3], in test [5], in [7] and in test [8] was “inactive” each time. The Potency entry in test [9], in test [10], in test [16] and in [17] was “inactive” each time. The call in [4], in [11], in test [13] and in test [18] was inactive.
Take `O=C(O)C(F)(F)C(F)(F)C(F)(F)C(F)(F)C(F)(F)C(F)(F)F`: the Potency result in test [1], in test [2], in test [3], in [7], in [8] and in test [9] was “inactive” in each case. Also, the Potency result in [10], in test [17] and in test [12] was “inactive” in each case. Besides, the call in test [4], in test [11], in [13], in [18] and in [19] was inactive.
As for `Clc1cc2c(cc1Cl)Oc1cc(Cl)c(Cl)cc1O2`, the activity change, negative = cytotoxicity in test [1] is 1.38% [at 0.342 µM]; in test [5], 15.5% [at 0.275 µM, co-treated with 50 nM rosiglitazone]; in [8], -11.9% [at 0.275 µM]; in [10], -2.8% [at 0.275 µM]; in test [14] it was -5.6% [at 0.275 µM]. Moreover, the Potency in test [2] is 0.0011 µM (active). Also, the viability change, negative = cytotoxic is -4.26% [at 0.341 µM] in test [3], -8.47% [at 0.338 µM] in test [7], -3.41% [at 0.278 µM] in test [16] and -3.37% [at 0.275 µM] in test [12]. In addition, the activation in test [4] is -9.85% [at 0.285 µM]; in [9] it was -0.0962% [at 0.275 µM]; in test [15] it was 7.23% [at 0.275 µM]; in test [18] it was 3.98% [at 0.275 µM]. Further, the ratio activity, negative = inhibition in [17] is -14.9% [at 0.278 µM]. The activity change, negative = inhibition in test [11] was -0.544% [at 0.275 µM]; in test [19] it was -1.31% [at 0.281 µM].
For `CC(C)(C1CCC(O)CC1)C1CCC(O)CC1` (centres undefined), the Potency result in [1], in test [2], in [3], in test [5], in test [6] and in [7] was “inactive” in each case. Besides, the Potency entry in test [8], in test [9], in test [10], in test [16], in test [12] and in test [14] was “inactive” throughout. The outcome in [4], in [18] and in [19] was inactive.
For the compound `CCOC(=O)CCl`, the Potency result in test [1], in test [2], in test [3], in test [5], in test [7] and in test [8] was “inactive” throughout. Further, the Potency entry in test [9], in [10], in [16], in [17], in test [12] and in test [14] was “inactive” in each case. The compound was called inactive in test [4], in [15], in test [11], in test [13], in [18] and in test [19].
